Source: PubChem (Broad Institute)
Many of the other results were omitted from the sample, so hits are more common in it than they were.
IDE exosite FP: exo-site inhibitors of human insulin-degrading enzyme; purified IDE, FL-6b probe fluorescence polarization; active compounds read low; z-score at 20 µM; hit rate 6.3% among 17,000;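 active means z-score of -3 or lower, meaning strong loss of probe binding signal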;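 further: His-tagged human IDE residues 42-1019 made in E. coli with 30 nM FL-6b probe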
Target sequence (P14735 42-1019 limits assumed): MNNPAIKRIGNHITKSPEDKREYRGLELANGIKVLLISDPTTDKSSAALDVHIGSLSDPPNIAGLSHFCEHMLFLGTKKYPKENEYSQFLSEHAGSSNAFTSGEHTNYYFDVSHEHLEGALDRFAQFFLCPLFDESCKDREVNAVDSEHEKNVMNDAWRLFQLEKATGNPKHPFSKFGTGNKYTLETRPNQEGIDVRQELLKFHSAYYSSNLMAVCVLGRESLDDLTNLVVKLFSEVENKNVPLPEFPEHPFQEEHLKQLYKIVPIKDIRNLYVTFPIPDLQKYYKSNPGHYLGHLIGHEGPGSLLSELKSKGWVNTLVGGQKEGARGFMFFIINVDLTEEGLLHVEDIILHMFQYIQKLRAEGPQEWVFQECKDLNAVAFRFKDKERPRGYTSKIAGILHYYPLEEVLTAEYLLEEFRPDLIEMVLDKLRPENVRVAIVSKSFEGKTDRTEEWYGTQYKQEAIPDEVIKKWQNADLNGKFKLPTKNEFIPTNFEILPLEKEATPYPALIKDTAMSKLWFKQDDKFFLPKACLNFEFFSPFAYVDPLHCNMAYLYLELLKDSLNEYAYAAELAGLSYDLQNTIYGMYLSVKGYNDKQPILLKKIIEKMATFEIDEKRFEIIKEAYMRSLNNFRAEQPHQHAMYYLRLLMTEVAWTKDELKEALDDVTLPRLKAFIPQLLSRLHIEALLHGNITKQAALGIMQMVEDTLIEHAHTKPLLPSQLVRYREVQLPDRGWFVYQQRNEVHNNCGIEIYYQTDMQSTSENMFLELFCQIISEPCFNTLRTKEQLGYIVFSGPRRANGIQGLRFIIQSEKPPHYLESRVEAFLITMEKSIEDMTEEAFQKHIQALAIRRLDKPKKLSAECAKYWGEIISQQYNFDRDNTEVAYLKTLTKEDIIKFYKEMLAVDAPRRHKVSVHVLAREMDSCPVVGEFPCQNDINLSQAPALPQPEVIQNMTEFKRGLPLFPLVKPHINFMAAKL
Large screens that a line does not name were inactive; ! = repeats disagree.

O=C(C[C@H]1C[C@@H]2c3cc(NC(=O)Nc4ccccc4F)ccc3O[C@@H]2[C@@H](CO)O1)NCc1ccccn1	none
COc1cccc(-c2ccc([C@@H]3[C@@H](CO)N4CCCCN(C(=O)c5ccc6c(c5)OCO6)C[C@@H]34)cc2)c1	none
O=C(Nc1ccccc1)N1CC(=O)N2[C@H](CO)[C@H](c3ccc(C#Cc4cccnc4)cc3)[C@@H]2C1	none
O=C(c1ccncc1)N1CCCCN2[C@H](C1)[C@@H](c1ccc(-c3ccccc3)cc1)[C@@H]2CO	none
COc1cccc(-c2ccc([C@@H]3[C@H](C#N)N(C(=O)c4ccccn4)[C@H]3CO)cc2)c1	none
CCCC(=O)N1CC2(CCN(S(=O)(=O)CC)CC2)c2c(n(C)c3cc(OC)ccc23)[C@H]1CO	none
CO[C@@H]1CN(C)C(=O)c2cc(NC(=O)c3ccc(Oc4ccccc4)cc3)ccc2OC[C@@H](C)NC[C@@H]1C	IDE exosite FP -11
O=C(C1CC1)N1CC(=O)N2[C@H](C1)[C@H](c1ccc(C#Cc3cccc(F)c3)cc1)[C@@H]2CO	IDE exosite FP -6.1
Cc1cccc(-c2ccc([C@H]3[C@@H](CO)N4CCCCN(C(=O)c5ccc6c(c5)OCO6)C[C@@H]34)cc2)c1	none
O=C(CC1CC1)N1CC(=O)N2[C@@H](CO)[C@@H](c3ccc(-c4ccccc4)cc3)[C@@H]2C1	IDE exosite FP -4.8
O=C(Nc1cc(F)ccc1F)N1CC(=O)N2[C@H](C1)[C@@H](c1ccc(/C=C/c3ccccc3)cc1)[C@@H]2CO	none
O=C(C1CCC1)N1CC(=O)N2[C@H](C1)[C@@H](c1ccc(C#Cc3cccc(F)c3)cc1)[C@@H]2CO	none
CCCC#Cc1ccc([C@@H]2[C@@H](CO)N3CCCCN(Cc4ccncc4)C[C@H]23)cc1	none
C/C=C/c1ccc([C@H]2[C@@H](CO)N(C(=O)CC)[C@@H]2CN(C)C(=O)NC(C)C)cc1	none
O=C(c1cnccn1)N1CC(=O)N2[C@@H](CO)[C@H](c3ccc(-c4ccccc4)cc3)[C@@H]2C1	IDE exosite FP -3.8
Cc1cccc(-c2ccc([C@H]3[C@H]4CN(C(=O)NC5CCCCC5)CC(=O)N4[C@H]3CO)cc2)c1	IDE exosite FP -9.45
CN(C)C(=O)c1ccc(-c2ccc([C@@H]3[C@H](CO)N4CCCCN(Cc5cncnc5)C[C@@H]34)cc2)cc1	none
CCCNC(=O)N1CC(=O)N2[C@@H](CO)[C@@H](c3ccc(C#Cc4cccc(OC)c4)cc3)[C@@H]2C1	none
O=C(c1cnccn1)N1CC(=O)N2[C@H](C1)[C@@H](c1ccc(/C=C/c3ccccc3)cc1)[C@@H]2CO	none
O=C(C[C@@H]1CC[C@@H]2NC[C@H](O)COC[C@H]2O1)Nc1ccc(-c2ccccc2)cc1	none
COCC(=O)N1CCCCN2[C@H](CO)[C@@H](c3ccc(C#Cc4cccnc4)cc3)[C@H]2C1	none
CN1CCCCN2[C@H](CO)[C@@H](c3ccc(-c4ccccc4)cc3)[C@@H]2C1	none
COc1ccc(-c2ccccc2[C@@H]2[C@@H](CO)N(C(=O)NC(C)C)[C@H]2C#N)cc1	none
CCS(=O)(=O)N1CC2(CN(Cc3ccccc3F)[C@H](CO)c3[nH]c4cc(OC)ccc4c32)C1	none
COCC#Cc1ccc([C@@H]2[C@@H](CO)N3CCCCN(Cc4ccncc4)C[C@H]23)cc1	none
COc1ccc(-c2ccc([C@H]3[C@@H](CO)N4CCCCN(C(=O)NC(C)C)C[C@@H]34)cc2)cc1	IDE exosite FP -6.3
O=C(NC1CCCCC1)N1CC(=O)N2[C@H](CO)[C@H](c3ccc(/C=C/c4ccccc4)cc3)[C@H]2C1	IDE exosite FP -6.7
N#C[C@@H]1[C@@H](c2ccc(-c3ccncc3)cc2)[C@@H](CO)N1C(=O)C1CCCC1	none
CN(C)CC(=O)N1[C@@H](CO)[C@H](c2ccccc2)C12CN(C(=O)c1ccc(F)cc1)C2	none
CCC(=O)N1CCCCN2[C@H](CO)[C@@H](c3ccc(C#Cc4ccccc4)cc3)[C@@H]2C1	IDE exosite FP -9.2
CCCC(=O)Nc1ccc2c(c1)C(=O)N(C)C[C@@H](OC)[C@H](C)CN(C(=O)c1ccccn1)[C@@H](C)CO2	none
CCC(=O)N1[C@H](CNC(=O)COC)[C@@H](c2ccc(-c3ccccc3)cc2)[C@@H]1CO	IDE exosite FP -3.5
CO[C@H](CN(C)S(=O)(=O)c1cccc(Cl)c1)[C@@H](C)CN(C(=O)Nc1ccccc1F)[C@H](C)CO	none
COc1ccc(NC(=O)N(C)C[C@@H]2OCCCC[C@@H](C)Oc3ccc(NC(=O)c4ccncc4)cc3C(=O)N([C@H](C)CO)C[C@H]2C)cc1	none
C[C@@H]1CN([C@@H](C)CO)C(=O)c2c(c3ccccc3n2C)-c2ccccc2CO[C@H]1CN(C)Cc1cccc(C(=O)Nc2ccccc2N)c1	none
O=C(c1ccc(F)cc1)N1CC(=O)N2[C@H](CO)[C@H](c3ccc(/C=C/c4ccccc4)cc3)[C@@H]2C1	none
CN1CCCCN2[C@H](CO)[C@H](c3ccc(C#Cc4ccccc4F)cc3)[C@@H]2C1	IDE exosite FP -5.5
CCC(=O)N1CCCCN2[C@@H](CO)[C@@H](c3ccc(C#Cc4ccccc4)cc3)[C@@H]2C1	IDE exosite FP -7.7
Cc1ccc(-c2ccc(C3[C@@H]4CN(S(=O)(=O)c5ccccc5)C[C@H]3N4)cc2)cc1 (some centres not stated)	none
O=C(Cc1cccnc1)N1CC(=O)N2[C@H](CO)[C@@H](c3ccc(-c4cccc(F)c4)cc3)[C@H]2C1	none
Cc1cccc(S(=O)(=O)N2C[C@H]3[C@@H](c4ccccc42)[C@@H](CO)N3C(=O)c2ccccc2)c1	none
O=C(Nc1ccc(F)cc1)N1CCCCN2[C@H](CO)[C@@H](c3ccc(C4=CCCCC4)cc3)[C@H]2C1	none
COc1ccc(-c2ccc([C@@H]3[C@H](C#N)N[C@H]3CO)cc2)cc1	none
N#C[C@@H]1[C@H](c2ccc(-c3ccccc3)cc2)[C@H](CO)N1C(=O)Cc1ccccc1	none
COC(=O)C[C@H]1C[C@H]2c3cc(NC(=O)c4ccc5c(c4)OCO5)ccc3O[C@H]2[C@H](CO)O1	none
COc1ccc2c3c([nH]c2c1)[C@@H](CO)N(C(=O)Nc1ccc(F)cc1)CC31CN(C(=O)Nc2c(C)noc2C)C1	none
N#C[C@H]1[C@H](c2ccc(-c3ccccc3)cc2)[C@H](CO)N1C(=O)Cc1ccncc1	none
N#C[C@@H]1[C@H](c2ccc(C3=CCCCC3)cc2)[C@@H](CO)N1C(=O)Cc1ccncc1	none
C[C@@H]1CCCCO[C@H](CN(C)C(=O)Cc2ccccc2)[C@H](C)CN([C@H](C)CO)C(=O)c2cc(NS(C)(=O)=O)ccc2O1	none
O=C(Nc1cc(F)ccc1F)N[C@@H]1CC[C@H](CCn2cc(C3CCCCC3)nn2)O[C@@H]1CO	none
CC(C)NC(=O)N1CC(=O)N2[C@H](C1)[C@@H](c1ccc(/C=C/c3ccccc3)cc1)[C@@H]2CO	none
COc1ccc(C#Cc2ccc([C@H]3[C@H](CO)N4CCCCN(C)C[C@@H]34)cc2)cc1	none
CO[C@H]1CN(C)C(=O)c2cc(NC(=O)c3ccc(Oc4ccccc4)cc3)ccc2OC[C@@H](C)NC[C@@H]1C	IDE exosite FP -13
O=C(C[C@@H]1C=C[C@H](NC(=O)Nc2ccc3c(c2)OCO3)[C@H](CO)O1)NCCCN1CCOCC1	none
CCCC#Cc1ccc([C@@H]2[C@@H](CO)N3CCCCN(S(C)(=O)=O)C[C@H]23)cc1	none
COCC(=O)NC[C@H]1N[C@H](CO)[C@@H]1c1ccc(C2=CCCCC2)cc1	none
COc1ccccc1-c1ccccc1[C@@H]1[C@@H](C#N)N(C(=O)C2CCC2)[C@H]1CO	none
COCC(=O)Nc1ccc2c(c1)C(=O)N(C)[C@@H]1CC[C@H](CC(=O)NCCCN(C)C)O[C@@H]1CO2	none
CCCNC(=O)N(C)C[C@H]1[C@H](c2ccccc2)[C@@H](CO)N1C(=O)c1ccccc1	none
CC(=O)NC[C@H]1[C@@H](c2ccc(-c3cccnc3)cc2)[C@H](CO)N1C(=O)C1CCC1	none
Cn1cnc(S(=O)(=O)N2[C@@H]3CNC[C@H]2C3c2ccc(/C=C/c3ccccc3)cc2)c1 (some centres not stated)	none
